# Measured values as given in the antibiotic and cytotoxicity screens of Wong et al. (2023).
# About 3,300 (8.5%) of roughly 39,000 compounds were called active. Only a selection was taken, and actives are over-represented in it overall.
# System: HepG2
# Test: cytotoxicity call (relative viability < 0.9)
# Settings: 10 µM
row,Compound,cytotoxicity call
1,CCCC(=O)Nc1ccc2c(c1)C(=O)N(C)C[C@@H](OC)[C@H](C)CN(Cc1cc(-c3ccccc3)on1)[C@H](C)CO2,inactive
2,C[C@@H]1CCCCO[C@@H](CN(C)C(=O)Cc2ccccc2)[C@@H](C)CN([C@@H](C)CO)C(=O)c2cc(NC(=O)Nc3ccc(C(F)(F)F)cc3)ccc2O1,inactive
3,C[C@H]1CN([C@@H](C)CO)C(=O)c2cccc(NS(=O)(=O)c3cn(C)cn3)c2O[C@@H]1CN(C)S(=O)(=O)c1ccc(Cl)cc1,inactive
4,C[C@@H]1CN([C@@H](C)CO)C(=O)c2cc(NS(C)(=O)=O)ccc2O[C@@H]1CN(C)Cc1ccc(C(=O)O)cc1,inactive
5,CNCC(O)c1ccc(O)c(O)c1.O=C(O)C(O)C(O)C(=O)O (centres undefined),active
6,O=C(N[C@@H]1CC[C@H](CCn2cc(C3(O)CCCC3)nn2)O[C@H]1CO)C1CCOCC1,inactive
7,C[C@@H]1CN([C@H](C)CO)C(=O)c2cccc(NC(=O)c3ccc(-c4nccs4)cc3)c2O[C@H]1CN(C)Cc1ccc(C(=O)Nc2ccccc2N)cc1,inactive
8,Cc1nc2[nH]c(C)c(CCC(=O)O)c(=O)n2n1,inactive
9,COc1ccc(CN(C)C[C@H]2OCCCC[C@@H](C)Oc3ccc(NS(=O)(=O)c4ccc(Cl)cc4)cc3C(=O)N([C@@H](C)CO)C[C@@H]2C)cc1,inactive
10,C[C@@H]1CCCCO[C@@H](CN(C)C(=O)Nc2ccc(C(F)(F)F)cc2)[C@H](C)CN([C@H](C)CO)C(=O)c2cc(NC(=O)Nc3ccc(F)cc3)ccc2O1,active
11,COc1ccc(S(=O)(=O)Nc2ccc3c(c2)CC(=O)N([C@@H](C)CO)C[C@H](C)[C@@H](CN(C)C(=O)Nc2c(C)noc2C)O3)cc1,inactive
12,Cc1noc(C)c1S(=O)(=O)Nc1cccc2c1O[C@@H](CN(C)Cc1ccccc1)[C@@H](C)CN([C@H](C)CO)C2=O,inactive
13,C[C@@H]1CN([C@H](C)CO)C(=O)c2cc(NS(=O)(=O)c3ccc(F)cc3)ccc2O[C@H]1CN(C)S(=O)(=O)c1ccc(F)cc1,inactive
14,Cc1cc(C(=O)Nc2cccc3c2O[C@H](CN(C)S(=O)(=O)c2ccc(F)cc2)[C@@H](C)CN([C@@H](C)CO)C3=O)n(C)n1,inactive
15,COc1cccc(C#Cc2ccc3c(c2)O[C@@H](CN(C)C(C)=O)[C@H](C)CN([C@@H](C)CO)S3(=O)=O)c1,inactive
16,C[C@H](CO)N1C[C@H](C)[C@@H](CN(C)C(=O)NC2CCCCC2)OCCCC[C@H](C)Oc2ccc(NS(=O)(=O)c3cccs3)cc2C1=O,inactive
17,C[C@H](CO)N1C[C@H](C)[C@@H](CN(C)Cc2ccc(C(=O)Nc3ccccc3N)cc2)Oc2c(NS(C)(=O)=O)cccc2C1=O,inactive
18,C[C@H](CO)N1C[C@H](C)[C@@H](CN(C)S(=O)(=O)c2ccc(F)cc2)Oc2ccc(NS(=O)(=O)c3cccs3)cc2CC1=O,inactive
19,Nc1cc(-c2ccccc2)ccc1O,inactive
20,COc1ccc([Si](C)(C)[C@H]2[C@H](CCO)O[C@@]3(C(=O)N(Cc4cccc(N5CCCCC5=O)c4)c4ccccc43)[C@@H]2C)cc1,inactive
21,CCc1cc(=O)oc2c(C)c(O[C@@H]3O[C@H](CO)[C@@H](O)[C@H](O)[C@H]3O)ccc12,inactive

row,Compound,cytotoxicity call
1,C[C@@H]1CCCCO[C@@H](CN(C)C(=O)Nc2ccccc2)[C@H](C)CN([C@@H](C)CO)C(=O)c2cc(NS(=O)(=O)c3ccc(F)cc3)ccc2O1,inactive
2,COc1ccc(NC(=O)Nc2ccc3c(c2)CC(=O)N([C@@H](C)CO)C[C@H](C)[C@@H](CN(C)C(=O)Nc2cccc4ccccc24)O3)cc1,inactive
3,Cc1noc(C)c1NC(=O)Nc1ccc2c(c1)CC(=O)N([C@@H](C)CO)C[C@@H](C)[C@H](CN(C)C(=O)Nc1ccc(C(F)(F)F)cc1)O2,inactive
4,COc1cccc(NC(=O)N(C)C[C@@H]2Oc3ncc(C#Cc4ccncc4)cc3C(=O)N([C@H](C)CO)C[C@H]2C)c1,active
5,COc1cc(OC)c(C(=O)CCCN2CCCC2)c(OC)c1.Cl,inactive
6,C[C@H]1CCCCO[C@@H](CN(C)CC2CCCCC2)[C@@H](C)CN([C@@H](C)CO)C(=O)c2cc(NC(=O)Nc3ccccc3)ccc2O1,active
7,C[C@H]1CCCCO[C@@H](CN(C)Cc2ccc(C(F)(F)F)cc2)[C@@H](C)CN([C@@H](C)CO)C(=O)c2cc(NS(=O)(=O)c3ccc(F)cc3)ccc2O1,inactive
8,COc1cccc(S(=O)(=O)N(C)C[C@H]2Oc3ncc(C#CCC(C)C)cc3C(=O)N([C@@H](C)CO)C[C@@H]2C)c1,inactive
9,C[C@@H]1CCCCO[C@@H](CN(C)C(=O)Nc2cccc3ccccc23)[C@@H](C)CN([C@H](C)CO)C(=O)c2cc(NC(=O)Nc3ccccc3)ccc2O1,inactive
10,COc1cccc(CN(C)C[C@H]2OCc3ccccc3-c3c(n(C)c4ccccc34)C(=O)N([C@@H](C)CO)C[C@H]2C)c1,active
11,COc1ccc(N)cn1,inactive
12,O=C(CCNc1n[nH]c(=O)[nH]c1=O)N1CCOCC1,active
13,C[C@@H]1CN([C@@H](C)CO)C(=O)c2cc(NC(=O)NC3CCCCC3)ccc2O[C@@H](C)CCCCO[C@H]1CN(C)Cc1ccccc1,inactive
14,COc1ccc(CN(C)C[C@H]2OCCCC[C@@H](C)Oc3ccc(NS(=O)(=O)c4ccc(C)cc4)cc3C(=O)N([C@H](C)CO)C[C@H]2C)cc1,inactive
15,C[C@@H]1CN([C@H](C)CO)C(=O)c2cccc(NS(=O)(=O)c3cn(C)cn3)c2O[C@H]1CN(C)S(=O)(=O)c1ccccc1,inactive
16,CC(=O)c1cccc(S(=O)(=O)N2[C@@H]3CC[C@@H](C3)[C@H]2c2nc3cccc(OCc4ccc(F)cc4)c3[nH]2)c1,inactive
17,C[C@@H]1CN([C@@H](C)CO)C(=O)c2cccc(NS(=O)(=O)c3ccc(F)cc3)c2O[C@@H]1CN(C)S(=O)(=O)c1ccc(F)cc1,active
18,Cc1noc(C)c1NC(=O)N(C)C[C@@H]1Oc2ccc(NC(=O)NC(C)C)cc2CC(=O)N([C@@H](C)CO)C[C@@H]1C,inactive
19,NC(=O)NCc1ccccn1,inactive
20,NNC(=O)[C@H]1CCCNC1=O,active
21,COc1cccc(NC(=O)N(C)C[C@@H]2Oc3cc(C#Cc4ccncc4)ccc3S(=O)(=O)N([C@H](C)CO)C[C@H]2C)c1,active

row,Compound,cytotoxicity call
1,C[C@H]1CCCCO[C@H](CN(C)Cc2ccc3c(c2)OCO3)[C@@H](C)CN([C@@H](C)CO)C(=O)c2cc(NS(=O)(=O)c3ccccc3)ccc2O1,inactive
2,COc1ccc(S(=O)(=O)Nc2ccc3c(c2)C(=O)N([C@H](C)CO)C[C@H](C)[C@H](CN(C)Cc2ccc(Oc4ccccc4)cc2)O3)cc1,inactive
3,C[C@@H]1CCCCO[C@H](CN(C)Cc2ccncc2)[C@@H](C)CN([C@@H](C)CO)C(=O)c2cc(NC(=O)Nc3ccc4c(c3)OCO4)ccc2O1,inactive
4,Nn1c([C@@H](O)c2ccccc2)n[nH]c1=S,inactive
5,C[C@@H]1CCCCO[C@@H](CN(C)Cc2ccc(Cl)c(Cl)c2)[C@@H](C)CN([C@H](C)CO)C(=O)c2cc(NS(=O)(=O)c3ccc(F)cc3)ccc2O1,active
6,COc1ccc(S(=O)(=O)Nc2cccc3c2O[C@H](CN(C)C(=O)NC(C)C)[C@@H](C)CN([C@H](C)CO)C3=O)cc1,inactive
7,C[C@@H]1CCCCO[C@@H](CN(C)C(=O)Nc2ccc(C(F)(F)F)cc2)[C@@H](C)CN([C@H](C)CO)C(=O)c2cc(NS(=O)(=O)c3cccs3)ccc2O1,inactive
8,C[C@H]1CN([C@@H](C)CO)C(=O)c2cccc(NC(=O)Nc3ccc(C(F)(F)F)cc3)c2O[C@H]1CN(C)CC1CCCCC1,active
9,C[C@H](CO)N1C[C@H](C)[C@@H](CN(C)C(=O)c2ccc3c(c2)OCO3)Oc2cc(C#Cc3ccccc3F)ccc2S1(=O)=O,inactive
10,C[C@@H]1CCCCO[C@H](CN(C)Cc2ccc(Cl)c(Cl)c2)[C@@H](C)CN([C@@H](C)CO)C(=O)c2cc(NS(C)(=O)=O)ccc2O1,inactive
11,C[C@H](CO)N1C[C@H](C)[C@@H](CN(C)C(=O)Nc2cccc3ccccc23)OCCCC[C@H](C)Oc2ccc(NC(=O)Nc3cccc4ccccc34)cc2C1=O,inactive
12,C[C@@H]1CN([C@@H](C)CO)C(=O)Cc2cc(NC(=O)CCN3CCOCC3)ccc2O[C@H]1CN(C)Cc1ccncc1,inactive
13,C[C@@H]1CN([C@H](C)CO)C(=O)c2cccc(N(C)C)c2O[C@H]1CN(C)S(C)(=O)=O,inactive
14,COc1ccc(NC(=O)N(C)C[C@H]2OCCCC[C@H](C)Oc3ccc(NS(=O)(=O)c4ccc(F)cc4)cc3C(=O)N([C@H](C)CO)C[C@@H]2C)cc1,inactive
15,C[C@H]1CN([C@@H](C)CO)C(=O)Cc2cc(NC(=O)Nc3cccc4c3CCCC4)ccc2O[C@H]1CN(C)S(=O)(=O)c1ccc(Cl)cc1,inactive
16,C[C@H](CO)N1C[C@H](C)[C@@H](CN(C)Cc2ccncc2)Oc2ccc(NC(=O)Nc3ccc(C(F)(F)F)cc3)cc2CC1=O,active
17,C[C@H]1CCCCO[C@H](CN(C)Cc2ccc(Cl)c(Cl)c2)[C@@H](C)CN([C@@H](C)CO)C(=O)c2cc(NS(=O)(=O)c3ccccc3)ccc2O1,active
18,Cn1c(=O)c(=O)n(C)c2cc(S(=O)(=O)CCC(=O)NCc3ccccc3)ccc21,inactive
19,Cc1noc(C)c1S(=O)(=O)Nc1ccc2c(c1)CC(=O)N([C@@H](C)CO)C[C@@H](C)[C@@H](CN(C)Cc1ccc(Oc3ccccc3)cc1)O2,active
20,CC(C)CC#Cc1cnc2c(c1)C(=O)N([C@H](C)CO)C[C@@H](C)[C@H](CN(C)S(=O)(=O)c1cccs1)O2,inactive
